Test results: PubChem BioAssay (NCI)
This is part of a sample that, as a whole, favours compounds with a hit. Of some 83,000 tested, about 20% had one in any assay.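 Method: cells in 96-well plates; compound added at one concentration; 48 h incubation; percent growth measured; values under 10 scored active.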 Unmarked numbers belong to inactive results. Active and inactive are the calls of the source.

Assays:
Test in all cases: NCI-60 one-dose screen, 48 h (100 = growth as untreated, 0 = no growth, -100 = all killed)
Settings in all cases: 10 µM unless noted
SR leukemia = test system: SR leukemia
RPMI-8226 leukemia = test system: RPMI-8226 leukemia
OVCAR-8 ovarian = test system: OVCAR-8 ovarian
OVCAR-5 ovarian = test system: OVCAR-5 ovarian
OVCAR-4 ovarian = test system: OVCAR-4 ovarian
IGROV1 ovarian = test system: IGROV1 ovarian
OVCAR-3 ovarian = test system: OVCAR-3 ovarian
HS 578T breast = test system: HS 578T breast
NCI/ADR-RES ovarian = test system: NCI/ADR-RES ovarian
T-47D breast = test system: T-47D breast
MDA-MB-435 melanoma = test system: MDA-MB-435 melanoma
SW-620 colon = test system: SW-620 colon
HCT-116 colon = test system: HCT-116 colon
HCC-2998 colon = test system: HCC-2998 colon
KM12 colon = test system: KM12 colon
SK-OV-3 ovarian = test system: SK-OV-3 ovarian
BT-549 breast = test system: BT-549 breast
MCF7 breast = test system: MCF7 breast

Row | Compound | growth (SR leukemia) | growth (RPMI-8226 leukemia) | growth (OVCAR-8 ovarian) | growth (OVCAR-5 ovarian) | growth (OVCAR-4 ovarian) | growth (IGROV1 ovarian) | growth (OVCAR-3 ovarian) | growth (HS 578T breast) | growth (NCI/ADR-RES ovarian) | growth (T-47D breast) | growth (MDA-MB-435 melanoma) | growth (SW-620 colon) | growth (HCT-116 colon) | growth (HCC-2998 colon) | growth (KM12 colon) | growth (SK-OV-3 ovarian) | growth (BT-549 breast) | growth (MCF7 breast)
1 | NC(CSSCC(N)C(=O)O)C(=O)O (stereo not drawn) | -20.7% (active) | 53.6% | 2.42% (active) | -5.59% (active) | 35.4% | 31.8% | 4.66% (active) | 50.3% | 84.8% | 54.7% | -15.1% (active) | 21.7% | 18.6% | 9.17% (active) | 8.65% (active) |  |  | 
2 | CCOC(=O)CNC | 93.2% | 99.7% | 91.3% | 97.2% | 96.5% |  | 111% | 121% | 100% | 97.2% | 98.7% | 98.2% | 108% | 96% | 107% | 106% | 109% | 93.8%
3 | CCCCCCCCCCCCCCCCOc1ccccc1NC(=O)CC(C)=O | 107% | 64% | 113% | 102% |  | 88.4% | 118% | 118% | 100% | 111% | 102% | 110% | 97.5% | 104% | 94.5% | 111% | 90.9% | 91.9%
4 | CC(C)(C)NCCC(O)c1cc(C(F)(F)F)nc2c(C(F)(F)F)cccc12 (stereo not drawn) | 121% | 95.7% | 83.6% | 77.8% |  | 71.7% | 75.9% | 65.5% | 84.6% | 86.8% | 82.3% | 89.6% | 56.8% |  | 58.7% | 89.3% |  | 92.6%
5 | Cc1ccc([N+](=O)[O-])c(C)n1 | 106% | 99.4% | 98.4% | 83.5% | 99.1% | 95% |  |  | 115% | 102% | 99.8% | 99.5% | 104% | 103% | 107% | 106% |  | 96.2%
6 | O=Cc1ccc(O)c(O)c1 | 82.9% | 87.5% | 95.8% | 96.2% | 97.1% | 88.8% | 96.3% | 133% | 93.1% | 83.2% | 102% | 113% | 98.5% | 93.3% | 91.2% |  | 101% | 96.5%
7 | CC(=O)CSc1ncnc2nc[nH]c12 | 87.8% | 76.6% | 99.2% | 95.8% | 66.9% |  | 91.5% | 116% | 101% | 82% | 89.7% | 96% | 88.7% | 97.5% | 123% |  | 102% | 74.7%
8 | Cc1ccc(C)c(CCO)c1 | 110% | 138% | 98.8% | 97% |  | 115% | 101% | 105% | 102% | 103% | 107% | 98.3% | 107% | 103% | 101% | 100% | 94.3% | 112%
9 | CC1CC(C)S(=O)(=O)C1 (stereo not drawn) | 97.9% | 109% | 92% | 108% |  | 118% | 111% | 125% | 111% | 109% | 106% | 108% | 114% | 99% | 102% | 120% | 103% | 102%
10 | c1cc(CNCCNCc2ccncc2)ccn1 | 130% | 97.1% | 97% | 115% |  | 113% | 118% | 113% | 108% | 91.4% | 112% | 105% | 95.2% | 102% | 108% | 104% | 117% | 100%
